HepG2 tox: HepG2 cytotoxicity, counter-screen for TGF-b inhibitors | HepG2 CAGA-GFP viability, ATP luminescence, 18 h | Potency, µM (highest dose often 46.1 µM), without a hit: top-dose activity change, negative = cytotoxicity, usual class: cytotoxic | hit rate 0.76% among 410,000
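HepG2 CAGA-GFP cells (1000/well, DMEM with 1% FBS) received compound, then TGF-beta at 500 pg/mL final, and were incubated 18 hours at 37 degrees C. Viability was read by CellTiter-Glo luminescence. Media-only wells were set as complete cell-killing and DMSO as no toxicity.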
KB-3-1 tox: KB-3-1 parental cell cytotoxicity. KB-3-1 viability, CellTiter-Glo ATP luminescence, 72 h. Potency, µM (titrated, usually from 46.1 µM), usual class: cytotoxic. hit rate 1.4% among 400,000; note: % is set by controls: 0 for no effect and ±100 for the full control effect; nearly all actives have a fitted effect of over 60% in size
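KB-3-1 parental drug-naive adenocarcinoma cells in DMEM/10% FBS, incubated 72 h at 37 C with pin-transferred compounds across a concentration series. Viability by CellTiter-Glo luminescence; concentration-response curves fitted after normalization.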
HT1080 IDH1KD tx: kills HT-1080 cells with IDH1 knockdown; HT-1080 IDH1 knockdown viability, ATP luminescence, 48 h; Potency, µM (series often up to 46.1 µM), for inactives: at the top dose activity, negative = toxicity, usual class: cytotoxic; hit rate 2% among 360,000; AID 686971;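 note: 0% = DMSO wells and -100% = cell-free medium wells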
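Viability of IDH1-knockdown HT-1080 fibrosarcoma cells was assessed by CellTiter-Glo after 48 h at 37 °C with titrated compound; concentration-effect curves were classified by fit quality and response size.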
HT1080-NT tox: kills 2HG-producing HT-1080-NT fibrosarcoma cells. HT-1080-NT fibrosarcoma viability, CellTiter-Glo ATP luminescence, 48 h. Potency, µM (titrated, usually from 46.1 µM), for inactives: top-dose activity, negative = less viability, usual class: cytotoxic. hit rate 1.6% among 360,000;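 note: NT is the 2HG producing partner of a matched IDH1 knockdown line; 0% = DMSO-treated cells and -100% = media-only wells without cells; nearly all actives have a fitted effect of over 55% in size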
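Compounds were tested in concentration-response format on HT-1080-NT cells for 48 hours at 37 degrees C. Cell viability came from CellTiter-Glo luminescence; curves were classified by r2, response magnitude and activity.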
KB-V1 cytotox: KB-V1 MDR subline cytotoxicity; hit rate 3.4% among 400,000; Potency, µM (top dose mostly 46.1 µM), most hits filed as cytotoxic; AID 1347076; KB-V1 MDR cells viability, CellTiter-Glo, 72 h; note: % is set by controls: 0 for no effect and ±100 for the full control effect; nearly all actives have a fitted effect of over 60% in size
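Potencies derive from concentration-effect curves fitted to normalized luminescence (CellTiter-Glo) of KB-V1 cells treated for 72 h at 37 degrees C in phenol-red-free DMEM containing 10% FBS.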
TGFb inhibitor: inhibitors of TGF-b signaling | Potency, µM (doses to about 46.1 µM), for the others: at the highest dose activity, negative = inhibition, actives largely listed as inhibitors | HepG2 CAGA-GFP TGF-b/SMAD3 reporter, GFP fluorescence, 18 h; TGF-beta stimulated, 500 pg/mL final | hit rate 1.2% among 410,000; note: % is set by controls: 0 for no effect and ±100 for the full control effect; nearly all actives have a fitted effect of over 65% in size
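HEPG2 CAGA-GFP cells (1000/well, DMEM with 1% FBS) were pre-incubated 2 h at 37 degrees C, given compound by pin tool, then stimulated with TGF-beta at 500 pg/mL final for 18 h before per-cell GFP fluorescence imaging.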
An asterisk follows results filed as active. This is a sample that favours compounds with a hit; in the whole collection about 6.6% have one here. Calls come from the whole dose curve; as a rule, active = well fitted curve in the direction sought with a large enough effect; inconclusive = small, poorly fitted or top-dose-only effect, or another doubt; inactive = no such curve, though single readings can be large; an effect the other way counts as inactive or inconclusive. Potency is the fitted concentration of half-maximal effect.

For Cc1cc(C)n2c(Nc3cccc(C(F)(F)F)c3)c(-c3ccsc3)nc2n1 the results were HepG2 tox -46%, KB-3-1 tox inactive, KB-V1 cytotox inactive and TGFb inhibitor inconclusive.
O=C(CC1SC(=Nc2ccccc2)N(CCc2ccccn2)C1=O)Nc1ccc(F)cc1 (stereo not drawn) was read as HepG2 tox -3%, KB-3-1 tox inactive, HT1080 IDH1KD tx inconclusive, HT1080-NT tox inconclusive, KB-V1 cytotox inactive and TGFb inhibitor inconclusive.
`Cc1cc(C)n(-c2nc3c(c(=O)[nH]c(=O)n3C)n2CC(O)COc2ccc(Cl)cc2Cl)n1` (stereo not drawn) gave HepG2 tox -11%, KB-3-1 tox 2.1µM*, HT1080 IDH1KD tx inconclusive, HT1080-NT tox inconclusive, KB-V1 cytotox inconclusive and TGFb inhibitor -18%.
For COc1cccc(C(=O)Nc2c3c(nn2-c2ccc(C)cc2C)CS(=O)(=O)C3)c1OC the results were HepG2 tox 3.2µM*, KB-3-1 tox inactive, KB-V1 cytotox inactive and TGFb inhibitor 26%.
For Cc1cnc(C)c(Nc2nc(C(N)Cc3ccc(Cl)cc3)cs2)n1 (stereo not drawn) the results were HepG2 tox -106%, KB-3-1 tox inconclusive, HT1080 IDH1KD tx 23µM*, HT1080-NT tox 18µM*, KB-V1 cytotox 21µM* and TGFb inhibitor 18µM*.
`COc1ccc(CN(C(=O)/C=C/C(=O)c2ccc(OC)cc2O)C(C(=O)NC2CCCCC2)c2ccncc2)cc1` (stereo not drawn) gave HepG2 tox 5%, KB-3-1 tox inactive, HT1080 IDH1KD tx -4%, HT1080-NT tox 0%, KB-V1 cytotox 2.6µM* and TGFb inhibitor inconclusive.
Screening S=c1c2c(nc3nc[nH]n13)CCC2 returned HepG2 tox -64%, KB-3-1 tox inactive, HT1080 IDH1KD tx -4%, HT1080-NT tox -7%, KB-V1 cytotox inactive and TGFb inhibitor 10µM*.
For O=C(c1cc2ccccc2[nH]1)c1cc2cc(O)ccc2[nH]1 the results were HepG2 tox -51%, KB-3-1 tox inactive, KB-V1 cytotox inactive and TGFb inhibitor inconclusive.
`CCN(c1cc(C)cc(C)c1)S(=O)(=O)c1nnc(NC(=O)c2cccc(F)c2)s1` gave HepG2 tox -43% and TGFb inhibitor -28%.
`O=C(N/N=C/c1ccccn1)c1ccc(N/N=C/c2ccccn2)cc1` gave HepG2 tox -3%, KB-3-1 tox inactive, HT1080 IDH1KD tx 14%, HT1080-NT tox 4%, KB-V1 cytotox inactive and TGFb inhibitor 2%.
`Cc1ccc(Sc2ncccc2[N+](=O)[O-])cc1` gave HepG2 tox -2%, KB-3-1 tox inactive, HT1080 IDH1KD tx 6%, HT1080-NT tox 4%, KB-V1 cytotox inactive and TGFb inhibitor 0%.
`CCOc1ccccc1C(=O)Nc1ccc(S(=O)(=O)Nc2onc(C)c2C)cc1` gave HepG2 tox 0%, KB-3-1 tox inactive, KB-V1 cytotox inactive and TGFb inhibitor 24%.
`Cc1cc2nc3ccc(=[N+](C)C)cc-3sc2cc1N` gave HepG2 tox 8.9µM*, KB-3-1 tox inconclusive, HT1080 IDH1KD tx 4.1µM*, HT1080-NT tox 8.2µM*, KB-V1 cytotox 16µM* and TGFb inhibitor inconclusive.
For Cc1cc(-c2ccc(S(=O)(=O)NCc3ccccc3Cl)s2)on1 the results were HepG2 tox -37%, KB-3-1 tox inactive, KB-V1 cytotox inactive and TGFb inhibitor -39%.
Screening CC(C)c1ccc(NC(=O)N2CCc3nc(NCc4cccc(Oc5ccccc5)c4)ncc3C2)cc1 returned HepG2 tox -16%, KB-3-1 tox inconclusive, HT1080 IDH1KD tx inconclusive, HT1080-NT tox inconclusive, KB-V1 cytotox inconclusive and TGFb inhibitor -18%.
For Cc1ccc(C)n1-c1nnc(N2CCCC(C(=O)NCc3ccc(Cl)cc3)C2)s1 (stereo not drawn) the results were HepG2 tox -5%.
O=C(CCl)N1c2ccccc2Sc2ccc3ccccc3c21 was read as HepG2 tox 11µM*, KB-3-1 tox inactive, HT1080 IDH1KD tx inconclusive, HT1080-NT tox 18µM*, KB-V1 cytotox inconclusive and TGFb inhibitor 14µM*.
For Cc1nc(-c2cccnc2)sc1C(=O)Nc1ccc(Cl)cc1 the results were HepG2 tox -4%, KB-3-1 tox inactive, HT1080 IDH1KD tx 5%, HT1080-NT tox 8%, KB-V1 cytotox 18µM* and TGFb inhibitor 8%.
`S=C(c1ccc2c(c1)OCO2)N1CCN(c2cccc(Cl)c2)CC1` gave HepG2 tox 11%, KB-3-1 tox 4.1µM*, HT1080 IDH1KD tx 3.3µM*, HT1080-NT tox inconclusive, KB-V1 cytotox inconclusive and TGFb inhibitor 1%.
For O=C(O)c1cccnc1Nc1cccc(C(F)(F)F)c1 the results were HepG2 tox 3%, KB-3-1 tox inactive, HT1080 IDH1KD tx -5%, HT1080-NT tox 9%, KB-V1 cytotox inactive and TGFb inhibitor 10%.
Screening O=C(NC(c1ccc(-c2ccccc2)cc1)c1cnccn1)C1CCN(Cc2ccc3c(c2)OCO3)CC1 (stereo not drawn) returned HepG2 tox -93%, KB-3-1 tox inconclusive, HT1080 IDH1KD tx 10µM*, HT1080-NT tox 13µM*, KB-V1 cytotox inconclusive and TGFb inhibitor inconclusive.
For Cc1cc(C)c(C(=O)/C=C/c2cccc3ccccc23)c(=O)[nH]1 the results were HepG2 tox -42%, KB-3-1 tox 6.5µM*, HT1080 IDH1KD tx inconclusive, HT1080-NT tox inconclusive, KB-V1 cytotox 8.2µM* and TGFb inhibitor inconclusive.
Screening O=C(Cc1ccccc1)Nc1nnc(-c2ccncc2)s1 returned KB-3-1 tox inactive and KB-V1 cytotox inactive.
COc1ccc(-c2cc(NC=O)c3ncc(-c4ccc(C(C)=O)cc4)n3c2)cn1 was read as HepG2 tox -31%, KB-3-1 tox inconclusive, HT1080 IDH1KD tx inconclusive, HT1080-NT tox inconclusive, KB-V1 cytotox inconclusive and TGFb inhibitor -18%.
`Clc1ccccc1CN1CCc2nc(N3CCN(c4ncccn4)CC3)ncc2C1` gave HepG2 tox -21%, KB-3-1 tox inconclusive, KB-V1 cytotox 18µM* and TGFb inhibitor inconclusive.
Screening COc1ccc(-c2c(C#N)c(N)nc3c2CCC3)cc1 returned HepG2 tox -22%, KB-3-1 tox inactive, HT1080 IDH1KD tx -6%, HT1080-NT tox -3%, KB-V1 cytotox inconclusive and TGFb inhibitor -18%.
`COc1cc(C(=O)OCCc2cc3ccccc3c(=O)o2)cc(OC)c1OC` gave HepG2 tox -13%, KB-3-1 tox 4.6µM*, HT1080 IDH1KD tx 7.3µM*, HT1080-NT tox 8.2µM*, KB-V1 cytotox inconclusive and TGFb inhibitor 3%.

High-throughput results from PubChem.
